FBW7 act: human FBW7 E3 ligase activation, primary screen; Q969H0; AlphaScreen FBW7–phospho-cyclin E peptide binding, activator screen; normalized activity (activation), % at 26.1 µM; 650,000 compounds, 0.13% hits; AID 1259310; in the data active = normalized activity above about 1.9%;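 also: purified mutant Fbw7 with reduced substrate affinity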
MITF primary: inhibitors of human MITF; O75030; 650,000 compounds, 0.91% hits; inhibition, % at 2.6 µM; AlphaScreen MITF homodimerization, bead proximity signal; in the data active = inhibition above about 50%
GPR151 ag: activators of human GPR151; Q8TDV0; PathHunter beta-arrestin GPR151 cells, luminescence; activation, % at 11.2 µM; 650,000 compounds, 1% hits; AID 1508602; in the data active = activation above about 4.9%
TEAD-YAP block: TEAD-YAP interaction inhibition. HEK-TIYL cells, TEAD-Gal4/YAP UAS-luciferase luminescence. inhibition, % at 9.12 µM. AID 1259422. 640,000 compounds, 1.4% hits; in the data active = inhibition above about 32%
GPR151 confirm: human GPR151 activation, confirmation screen. shares compounds with GPR151 ag. GPR151 PathHunter beta-arrestin cells, luminescence, 90 min; % of EA-reagent control over plate median. activation, % at 11.2 µM. 6,700 tested, under 10 active. AID 1508609;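 active = mean percent activation across replicates above the confirmation screen cutoff of 4.91%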
GPR119 counter: activates human GPR119 in a GPR151 counter-screen; shares compounds with GPR151 ag; GPR119 PathHunter beta-arrestin cells, luminescence, 90 min; 0 = compound-well median, 100 = enzyme-acceptor control; activation, % at 11.2 µM; 6,700 compounds, 0.3% hits;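 active = mean percent activation in the counterscreen above 29.09%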;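 also: counterscreen on off-target GPR119 to flag nonselective hits from the GPR151 activator screen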
Each line names hits and unclear results; the compound was inactive in the other large screens (follow-up assays come after a bar, where shown); ! = repeats disagree. Most compounds without a hit are left out; they make up all but 3.4% or so of the library.

Cc1c(C(=O)c2ccc(Br)cc2)c(=O)n(C)c(=O)n1C	GPR151 ag 5.8 | GPR151 confirm inactive | GPR119 counter inactive
CCc1nnc(NC(=O)C2(c3cccc(F)c3)CCCC2)s1	GPR151 ag 5.2 | GPR151 confirm inactive | GPR119 counter inactive
O=C(Cc1ccc(F)cc1)N1CCC(O)(c2ccccn2)CC1	GPR151 ag 11 | GPR151 confirm inactive | GPR119 counter inactive
COCC(=O)NC1CCN(C(=S)Nc2ccccc2Cl)CC1	none
CCCC(=O)Nc1ccc(NC(=O)c2cccc(Cl)c2)cc1	none
CCCCOC(=O)C1C2C=CC3(CN(C4CCCCC4)C(=O)C13)O2 (stereo not drawn)	GPR151 ag 5.8 | GPR151 confirm inactive | GPR119 counter inactive
CC(C)CNC(=S)N(Cc1ccccc1)Cc1ccccc1	none
CC(=O)c1ccccc1NC(=O)CSc1n[nH]c(N)n1	GPR151 ag 8.0 | GPR151 confirm inactive | GPR119 counter inactive
COCCn1c(SCC(=O)N2CCCC2=O)nnc1-c1ccncc1	GPR151 ag 5.3 | GPR151 confirm inactive | GPR119 counter inactive
NC(=O)c1ccccc1NC(=O)CSc1nc2ccccc2c(=O)[nH]1	GPR151 ag 5.3 | GPR151 confirm inactive | GPR119 counter inactive
N[C@@H]1CONC1=O	GPR151 ag 6.7! | GPR151 confirm inactive | GPR119 counter inactive
O=C1CSC(c2ccc(OC(F)F)cc2)N1c1ccc(Oc2ccc(Cl)cc2)cc1 (stereo not drawn)	none
Cc1ccccc1NC(=O)CSC1=C(C#N)C(c2ccc(C(C)C)cc2)CC(=O)N1 (stereo not drawn)	none
c1ccc2[nH]c(CNc3nc(Nc4ccc(-n5ccnc5)cc4)nc4c3ncn4C3CCCCC3)nc2c1	none
COc1ccc(C(=O)c2sc3nc(C)cc(C)c3c2N)c(OC)c1	GPR151 ag 7.0 | GPR151 confirm inactive | GPR119 counter inactive
CC(C)NC(NC(=O)/C=C/c1ccccc1)C(Cl)(Cl)Cl (stereo not drawn)	none
Cc1nnc(NC(=O)c2ccc3c(c2)C(=O)N(CC2CCCO2)C3=O)s1 (stereo not drawn)	GPR151 ag 6.9 | GPR151 confirm inactive | GPR119 counter inactive
Cc1ccc(-c2cc(C(F)(F)F)n3ncc(C(=O)NC(C)C)c3n2)cc1	GPR151 ag 5.0 | GPR151 confirm inactive | GPR119 counter inactive
O=C(NC1CCN(C(=O)NCc2ccccc2)CC1)c1cccc(F)c1	GPR151 ag 5.6 | GPR151 confirm inactive | GPR119 counter inactive
CC(C)(C)NC(=O)c1nn2c(C(F)(F)F)cc(-c3cccs3)nc2c1Br	none
O=C(Cc1ccc2c(c1)OCO2)N1CCC(O)(c2cccc(F)c2)CC1	GPR151 ag 6.8 | GPR151 confirm inactive | GPR119 counter inactive
COC(=O)N/N=C\c1ccc(-c2ccc(Br)cc2)o1	none
CCOC(=O)c1c(NC(=S)NC(=O)N(C)C)sc(C)c1-c1cccs1	GPR151 ag 5.1 | GPR151 confirm inactive | GPR119 counter inactive
O=C(O)c1cccc(-n2cc(-c3cc(F)cc(F)c3)cn2)c1	GPR151 ag 7.2 | GPR151 confirm inactive | GPR119 counter inactive
COc1cccc2cc(C(=O)Nc3ccccc3[N+](=O)[O-])c(=O)oc12	GPR151 ag 13 | GPR151 confirm inactive | GPR119 counter inactive
CCn1c(O)c(C=Nc2c(C)n(C)n(-c3ccccc3)c2=O)c(=O)n(CC)c1=S	none
O=S(=O)(c1cccs1)N1CCN(CCO)CC1	none
CC(=O)N1CCN(Cc2ccccc2)CC1C(=O)NCc1ccccc1 (stereo not drawn)	GPR151 ag 5.5 | GPR151 confirm inactive | GPR119 counter inactive
NC(=O)/C(=C/c1cccc([N+](=O)[O-])c1)NC(=O)c1ccco1	GPR151 ag 6.8 | GPR151 confirm inactive | GPR119 counter inactive
CCCNC(=O)C1CCN(C(=O)N2CC(C)Oc3ccccc32)CC1 (stereo not drawn)	none
CC(C)(c1ccccc1)c1ccc(OC(=O)Nc2ccc(Cl)c(Cl)c2)cc1	GPR151 ag 5.4 | GPR151 confirm inactive | GPR119 counter inactive
COc1ccccc1C(=O)NNC1=CC(=O)CC(C)(C)C1	none
O=S(=O)(c1ccc(-c2csc(=Nc3ccccc3)n2Cc2ccc3c(c2)OCO3)cc1)N1CCCC1	none
CC1CCN(C(=O)Nc2ccc(F)cc2)CC1	GPR151 ag 7.2 | GPR151 confirm inactive | GPR119 counter inactive
COc1ccccc1CNC(=O)c1ncoc1-c1ccccc1C(F)(F)F	none
CC(C)Oc1ccc(CN2CCCC(CO)(Cc3ccccc3)C2)cc1CO (stereo not drawn)	GPR151 ag 5.0 | GPR151 confirm inactive | GPR119 counter inactive
COc1ccc(Cl)cc1N1CC(O)=C(c2nc3ccccc3[nH]2)C1=N	none
O=C(Cc1ccccc1[N+](=O)[O-])Nc1ccc2c(c1)OCO2	none
Cc1cccn2c(CNC3CCOC(C)(C)C3)c(C(=O)N3CCOCC3)nc12 (stereo not drawn)	GPR151 ag 4.9 | GPR151 confirm inactive | GPR119 counter inactive
CCCS(=O)(=O)c1c(S(=O)(=O)CCC)c2ccc(C(C)=O)cn2c1C(=O)c1ccc(OC)cc1	GPR151 ag 6.1 | GPR151 confirm inactive | GPR119 counter inactive
Cc1ccc2nc3sc(C(=O)Nc4c(C)[nH]c(=O)[nH]c4=O)c(N)c3cc2c1	none
CN(C)c1cccc(C(=O)n2nnc3ccccc32)c1	none
Cc1ccc(-n2nnnc2-c2nc3ccccc3s2)cc1	none
COc1ccc(Br)cc1/C=N/NC(=O)CSc1ccccn1	GPR151 ag 7.0 | GPR151 confirm inactive | GPR119 counter inactive
Cc1oc(-c2ccc(Cl)cc2)nc1CS(=O)CC(=O)NC1CCCCCC1 (stereo not drawn)	none
Cc1cc(C)c(CN2CCc3nnc(CCNC(=O)COc4ccccc4)n3CC2)cc1C	none
c1ccc(-c2nnc(-c3ccccn3)nc2-c2ccccc2)cc1	none
CN(CCc1ccccn1)Cc1ccc2c(c1)CN(Cc1cccs1)CCO2	none
O=[N+]([O-])c1ccc(C(O)CNCCCN2CCOCC2)cc1 (stereo not drawn)	GPR151 ag 7.0 | GPR151 confirm inactive | GPR119 counter inactive
COc1cc(/C=C2\SC(NC(C)=O)=NC2=O)cc(OC)c1OC	none

Screening data as filed in PubChem.
